# Screening data from PubChem BioAssay.
# TrxR1 inh: inhibitors of rat thioredoxin reductase 1. O89049. recombinant rTrxR1, NADPH fluorescence consumption, selenite substrate. Potency, µM (series often up to 114 µM), for the others: at the highest dose activity change, negative = inhibition, actives largely listed as inhibitors. 390,000 tested, 1% active; note: nearly all actives have a fitted effect of over 65% in size
#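 Rat TrxR1 (90 nM in the dispensed reagent) was pre-reduced with 400 uM NADPH for 5 min at room temperature, then incubated with compound for 15 min. After 400 uM selenite was added, NADPH fluorescence (Ex 340/Em 450 nm) was followed for 8 min.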
# KAT2A inh: GCN5L2 (KAT2A) acetyltransferase inhibition | Q92830 | GCN5L2 HAT assay, ThioGlo1 CoA-SH fluorescence | Potency, µM (top dose mostly 58.9 µM), inactives show at the top dose activity change, negative = inhibition, hits mostly inhibitors | 390,000 tested, 0.21% active | AID 504327
#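 ThioGlo1-coupled HAT assay: 20nM GCN5L2, 70uM acetyl-CoA, 75uM H3(1-25) peptide, pH 7.5. Fluorescence read at 340/540nm at start and after 20 min at room temperature.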
# TrxR1 substrate: rat thioredoxin reductase 1 substrate activity; 390,000 tested, 0.01% active; Potency, µM (top dose mostly 114 µM), inactives show at the highest dose activity change, negative = substrate turnover; AID 588456; purified TrxR1 substrate turnover, NADPH consumption readout; note: nearly all actives have a fitted effect of over 50% in size
#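 Rat TrxR1, dispensed at 90 nM, was prereduced with 400 uM NADPH (final) for 5 min at ~22 deg C, then incubated with compound 15 min before 400 uM selenite. A first-read NADPH fluorescence drop versus no-compound background flagged substrates.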
# VDR inhibitor: blocks the human vitamin D receptor; VDR-SRC2-3 peptide fluorescence polarization, 2 h; Potency, µM, inactives show max response, negative = inhibition, most hits filed as inhibitors; 400,000 tested, 0.93% active; P11473; AID 504847
# Target sequence (P11473 whole entry, looked up): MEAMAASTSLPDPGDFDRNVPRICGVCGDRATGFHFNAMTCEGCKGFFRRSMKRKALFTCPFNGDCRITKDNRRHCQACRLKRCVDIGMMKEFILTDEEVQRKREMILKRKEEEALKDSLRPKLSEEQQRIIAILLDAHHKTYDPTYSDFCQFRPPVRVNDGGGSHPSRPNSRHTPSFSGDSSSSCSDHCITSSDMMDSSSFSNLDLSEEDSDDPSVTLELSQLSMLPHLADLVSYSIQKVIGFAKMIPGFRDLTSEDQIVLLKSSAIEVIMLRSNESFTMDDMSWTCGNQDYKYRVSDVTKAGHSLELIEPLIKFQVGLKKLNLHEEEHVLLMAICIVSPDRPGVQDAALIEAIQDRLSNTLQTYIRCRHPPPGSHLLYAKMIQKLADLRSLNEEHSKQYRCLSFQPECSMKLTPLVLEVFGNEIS
#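 FP read-out; VDR + SRC2-3 coactivator peptide; 23 nl compound by pintool; 2 h RT incubation; reagents held at 4 deg C, protected from light.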
# * = called active by the depositor; ? = inconclusive; · = no result given; ! = a repeat was not active; [ ] = remark or other dose. Shown are actives, neighbours in structure and some others; about 1.8% of the full set was active somewhere. Calls come from the whole dose curve; as a rule, active = well fitted curve in the direction sought with a large enough effect; inconclusive = small, poorly fitted or top-dose-only effect, or another doubt; inactive = no such curve, though single readings can be large; an effect the other way counts as inactive or inconclusive. % is set by controls: 0 for no effect and ±100 for the full control effect; potency is the fitted concentration of half-maximal effect.
SMILES,TrxR1 inh,KAT2A inh,TrxR1 substrate,VDR inhibitor
CCCCC[C@H](O)/C=C/[C@@H]1[C@@H](C/C=C\CCCC(=O)OC)[C@@H](O)C[C@H]1O,16%,-6%,-2%,-14%
CC(=O)Nc1ccc(NC(=O)C2(C)CC2(Cl)Cl)cc1 (configuration not stated),14%[57.1 µM],-1%,-4%[57.1 µM],79µM*
O=C1C=CC(=O)N1c1cccc(-c2ccccc2)c1,2.5µM*,-18%,7%[57.1 µM],45µM*
COc1ccc2[nH]c(=O)c(CN(Cc3ccco3)Cc3nnnn3Cc3ccccc3)cc2c1,?,-25%,4%,-13%
O=C(Nc1cc(Cl)ccc1Cl)c1cc([N+](=O)[O-])cc(Br)c1O,-13%,·,-7%,79µM*
O=C(O)C1CCCC1,13%,·,13%,·
Cc1ccc(C(=O)NC2CCN(CCCC(=O)c3ccc(F)cc3)CC2)cc1,2%[57.1 µM],2%,6%,15%
O=C(CSc1nnc(-c2ccccc2)n1Cc1ccccc1)N1CCCC1,30%[57.1 µM],0%,18%[57.1 µM],7%
C=CCn1c(SCC(=O)NCc2ccco2)nnc1-c1cccc(N(C)C)c1,-7%,·,1%,·
CNCC(=O)c1c[nH]c2ccccc12,-9%,·,0%,·
CCCCn1c(CCC(=O)O)ccc1-c1cccs1,35µM*,-5%,14%,-11%
CCN(CCC#N)c1ccc(/C=C/c2ccnc3ccccc23)cc1,14%,·,-4%,·
CCn1c(SCC(=O)Nc2ccc3c(c2)OCCO3)nnc1-c1ccco1,-11%,3%,8%,-4%
Cc1cccc(-n2nnnc2S(C)(=O)=O)c1,1.8µM*,-1%,-6%[57.1 µM],?
Cc1cc2c(C)cc(=O)[nH]c2cc1NC(=O)CCl,20µM*,-3%,2%,3%
CC1CN(C(=O)CCC(=O)NCc2cccc(Cl)c2)c2ccccc2S1 (configuration not stated),3%,-8%,-10%,-1%
N#CC(C#N)=C(N)/C(C#N)=C/c1cc(O)c(O)c(O)c1,?,-9%,-16%,40µM*!
COc1ccccc1-c1cc(C(=O)Nc2sc3c(c2C#N)CCCC3)no1,-14%,-17%,-7%,79µM*
Cc1ccccc1CNCCSc1nnnn1-c1ccccc1,0%,1%,-9%,9%
CCCOc1ccc(C(O)(CCN2CCCCC2)c2ccccc2OC)cc1 (configuration not stated),-13%,1%,-2%,16%
Cc1cc2n(n1)SC(Nc1ccc(F)c(Cl)c1)N2 (configuration not stated),14µM*,-5%,3%[57.1 µM],-19%
O=C(Cn1c(=O)n(Cc2ccccc2)c(=O)c2sc3ccccc3c21)Nc1ccc(F)cc1,23%,4%,5%,-14%
Cc1ccc(CNC(=O)c2oc3c(c2C)-c2nn(Cc4ccc(Cl)cc4)cc2CC3)cc1,23%,-3%,3%[11.4 µM],3%
NC(=O)COc1ccccc1C(=O)Nc1ccccc1,6%,·,3%,·
O=C(Cn1nnc2c(cnn2-c2ccc(F)cc2)c1=O)Nc1ccccc1C(F)(F)F,12%,13µM*,17%,-21%
SMILES,TrxR1 inh,KAT2A inh,TrxR1 substrate,VDR inhibitor
CCOC(=O)C(CC)(CC)C(=O)/C=C/c1cccc(Br)c1,?,·,-6%,79µM*
CC(C)(C)c1cc(N2CCOCC2)n2ncc(-c3ccc(Cl)cc3)c2n1,89µM*,16%,174%,5%
COc1ccc(C2c3c(n(C)c4ccccc34)C(=O)N2CC(=O)Nc2cccc(F)c2)cc1 (configuration not stated),?,-16%,0%,4%
CC(C)(C)NC(=O)COC(=O)CNC(=O)C1CCCCC1,1%,·,-3%,-8%
Cc1ccc2nc(N3CCN(c4cccc(Cl)c4)CC3)c(-n3nc(C)cc3C)nc2c1,12%,-23%,4%,2%
CC(=O)OC1CC2C(C)(C)C(O)CC[C@@]2(C)C2CC[C@@]3(C)C(c4ccoc4)OC(=O)C4O[C@@]43[C@]12C (some centres not stated),·,-10%,·,?
COc1ccc(C(=O)N2CCC[C@@]3(CCN(c4ccccc4)C3)C2)cc1,·,2%,·,56µM*
Nc1sc2c(c1C(=O)NC1CC1)CCCC2,-28%,-8%,-1%,79µM*
CCc1ccc(NCc2cc3ccc(OC)cc3n(CC(=O)Nc3c(C)cc(C)cc3C)c2=O)cc1,41%,2%,5%,2%
CN(CC(=O)Nc1cccc(Cl)c1)S(=O)(=O)c1ccc2c(c1)n(C)c(=O)c(=O)n2C,25µM*,-1%,-7%,79µM*
O=C(Nc1ccc(F)cc1)Nc1nnc(Cc2ccccc2F)s1,19%[57.1 µM],-17%,5%[57.1 µM],71µM*
C1=Nc2ccccc2/C1=C/c1c[nH]c2ccccc12,17%,·,12%[0.0914 µM],·
Cc1c(Cl)cnc(NC(=O)COC(=O)[C@@H](NC(=O)c2ccco2)C(C)C)c1Cl,11µM*,-15%,8%,?
CN(C)c1ccc(Cn2ccc3ccccc32)cc1,5%,·,-7%,·
COc1ccc(C2c3c(oc4ccccc4c3=O)C(=O)N2CCCN2CCOCC2)cc1 (configuration not stated),35µM*,·,3%,-25%
COC1=C(Br)C(=O)c2ncccc2C1=O,?,·,5%[11.4 µM],3.5µM*
CCCCCOc1ccc(C(=O)CCN2CCOCC2)cc1,10µM*,-2%,5%[57.1 µM],?
Clc1ccc2nc[nH]c2c1,?,·,7%[57.1 µM],·
O=C(c1ccncc1)N1CCC[C@@]2(CCN(c3cccc(-c4ccccc4)c3)C2)C1,·,-3%,·,40µM*
Cc1ccc2cc(CN(CCN3CCOCC3)Cc3nnnn3Cc3ccco3)c(=O)[nH]c2c1C,-26%,1%,2%,-3%
COc1ccccc1N1C(=O)CC(Sc2n[nH]c(-c3cccc(C)c3)n2)C1=O (configuration not stated),1.6µM*,-13%,1%,-12%
CCOC(=O)CSc1nnc(C)c(=O)[nH]1,-13%,-2%,-2%,4%
COc1cc(N(C)C)c(OC)cc1/C=C1\Cc2ccccc2C1=O,-19%,·,-15%,·
CCOC(=O)N1CCN(c2cc(NCCO)c([N+](=O)[O-])c3nonc23)CC1,8%[57.1 µM],-3%,1%[57.1 µM],2%
NS(=O)(=O)c1ccc(N2C(=O)C3CC=CCC3C2=O)cc1 (configuration not stated),10%,-1%,3%,16%
COc1cc2nc(N3CCOCC3)nc(NC3CC3)c2cc1OC,-9%,·,196%,·
